# Laboratory results published in publication PMC7862700, “An all-to-all approach to the identification of sequence-specific readers for epigenetic DNA modifications on cytosine”.
# How the values were obtained:
# Assay in all cases: DAPPL (digital affinity profiling via proximity ligation, sequencing); 10 mM Tris-HCl pH 7.5, 50 mM NaCl, 1 mM DTT, 4% glycerol, room temperature, 30 min; GST-TFs on glutathione beads, 16-mer random dsDNA library, 0.1% formaldehyde crosslink after washing; high values mean tight binding
# Conditions in all cases: protein: recombinant; tags: N-terminal GST; dsDNA, one strand shown
# ELK1 = molecular target: T1, ELK1 (Homo sapiens, UniProt P19419 1-428)
# T1 sequence: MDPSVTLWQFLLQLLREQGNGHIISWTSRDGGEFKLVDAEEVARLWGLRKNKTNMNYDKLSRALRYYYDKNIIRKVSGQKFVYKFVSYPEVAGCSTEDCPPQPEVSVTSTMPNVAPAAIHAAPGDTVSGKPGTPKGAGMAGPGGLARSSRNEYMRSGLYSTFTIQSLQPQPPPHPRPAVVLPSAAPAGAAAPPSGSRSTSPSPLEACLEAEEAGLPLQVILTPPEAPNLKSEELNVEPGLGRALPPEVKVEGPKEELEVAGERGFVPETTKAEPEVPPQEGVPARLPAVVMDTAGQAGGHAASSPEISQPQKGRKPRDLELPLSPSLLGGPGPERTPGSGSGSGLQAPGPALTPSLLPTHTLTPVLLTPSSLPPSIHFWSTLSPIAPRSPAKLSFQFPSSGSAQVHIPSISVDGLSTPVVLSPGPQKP
# In short: (§1)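 The binding signal reported is, for every hexamer, its read frequency for a factor over its read frequency for the tag-only sample. Reads came from pools of yeast-expressed, GST-fused human transcription factors on glutathione beads, barcoded with DNA and mixed with that sample, which were incubated with 200 nmole of a random double-stranded 16-mer DNA library in Tris/NaCl/DTT/glycerol buffer at room temperature for 30 min. After washing, the pools were crosslinked with 0.1% formaldehyde, proximity-ligated with BsaI/T4 ligase for 1 h at 37 °C, PCR-amplified and sequenced on an Illumina NextSeq500.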
# GABPA = molecular target: T2, GABPA (Homo sapiens, UniProt Q06546 1-454)
# T2 sequence: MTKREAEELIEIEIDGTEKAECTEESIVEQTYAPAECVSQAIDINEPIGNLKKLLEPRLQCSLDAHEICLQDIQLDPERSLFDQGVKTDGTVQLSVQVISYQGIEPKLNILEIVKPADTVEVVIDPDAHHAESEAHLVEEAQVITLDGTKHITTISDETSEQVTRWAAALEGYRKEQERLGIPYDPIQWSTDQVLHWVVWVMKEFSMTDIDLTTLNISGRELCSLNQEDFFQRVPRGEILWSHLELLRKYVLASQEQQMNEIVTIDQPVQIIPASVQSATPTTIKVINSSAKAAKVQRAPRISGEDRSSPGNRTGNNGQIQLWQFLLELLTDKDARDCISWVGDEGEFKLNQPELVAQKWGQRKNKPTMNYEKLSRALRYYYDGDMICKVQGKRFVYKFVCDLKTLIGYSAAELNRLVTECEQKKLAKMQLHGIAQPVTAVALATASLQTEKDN
# In short: as §1
# ERG = molecular target: T3, ERG (Homo sapiens, UniProt P11308 1-479)
# T3 sequence: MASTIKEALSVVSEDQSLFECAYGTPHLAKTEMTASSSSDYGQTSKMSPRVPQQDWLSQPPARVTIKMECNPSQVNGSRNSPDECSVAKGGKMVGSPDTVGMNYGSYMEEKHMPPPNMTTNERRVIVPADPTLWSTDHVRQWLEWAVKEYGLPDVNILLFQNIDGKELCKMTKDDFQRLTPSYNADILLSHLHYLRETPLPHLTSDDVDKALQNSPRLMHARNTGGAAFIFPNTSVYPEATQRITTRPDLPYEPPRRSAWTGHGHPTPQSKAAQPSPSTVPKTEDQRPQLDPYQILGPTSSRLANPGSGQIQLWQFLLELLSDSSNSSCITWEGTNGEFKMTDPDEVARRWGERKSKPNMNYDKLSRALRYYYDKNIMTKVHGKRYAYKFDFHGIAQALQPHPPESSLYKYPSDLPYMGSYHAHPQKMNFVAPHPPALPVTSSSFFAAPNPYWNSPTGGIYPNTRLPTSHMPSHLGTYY
# In short: as §1
# ELF1 = ELF1 (Homo sapiens, UniProt P32519 1-619)
# Sequence of ELF1 (P32519 whole entry): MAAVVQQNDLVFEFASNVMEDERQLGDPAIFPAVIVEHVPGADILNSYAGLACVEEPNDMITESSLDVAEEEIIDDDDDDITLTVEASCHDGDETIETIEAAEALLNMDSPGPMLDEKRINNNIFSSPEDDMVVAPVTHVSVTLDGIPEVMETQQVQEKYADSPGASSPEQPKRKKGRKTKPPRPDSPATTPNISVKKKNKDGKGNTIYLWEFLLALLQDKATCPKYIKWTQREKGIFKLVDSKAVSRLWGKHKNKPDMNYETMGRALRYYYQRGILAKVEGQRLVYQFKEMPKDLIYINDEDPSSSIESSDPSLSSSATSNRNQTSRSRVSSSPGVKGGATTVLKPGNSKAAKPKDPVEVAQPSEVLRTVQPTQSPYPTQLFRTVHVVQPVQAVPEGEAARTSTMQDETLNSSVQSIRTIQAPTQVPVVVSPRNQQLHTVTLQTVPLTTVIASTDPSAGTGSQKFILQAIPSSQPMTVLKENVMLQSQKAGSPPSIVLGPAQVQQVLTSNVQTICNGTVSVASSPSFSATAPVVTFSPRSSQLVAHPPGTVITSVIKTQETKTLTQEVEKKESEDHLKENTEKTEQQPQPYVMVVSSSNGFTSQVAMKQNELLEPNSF
# In short: as §1
# EHF = molecular target: T4, EHF (Homo sapiens, UniProt Q9NZC4 1-300)
# T4 sequence: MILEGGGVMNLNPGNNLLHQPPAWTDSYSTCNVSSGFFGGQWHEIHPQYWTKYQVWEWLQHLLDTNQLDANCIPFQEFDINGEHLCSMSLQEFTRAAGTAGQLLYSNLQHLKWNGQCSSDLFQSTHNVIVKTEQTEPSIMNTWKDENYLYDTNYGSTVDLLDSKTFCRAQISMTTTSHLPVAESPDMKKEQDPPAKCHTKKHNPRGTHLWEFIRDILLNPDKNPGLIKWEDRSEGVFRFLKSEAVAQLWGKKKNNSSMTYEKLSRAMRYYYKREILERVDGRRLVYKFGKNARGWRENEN
# In short: as §1
# SPIB = SPIB (Homo sapiens, UniProt Q01892 1-262)
# Sequence of SPIB (Q01892 whole entry): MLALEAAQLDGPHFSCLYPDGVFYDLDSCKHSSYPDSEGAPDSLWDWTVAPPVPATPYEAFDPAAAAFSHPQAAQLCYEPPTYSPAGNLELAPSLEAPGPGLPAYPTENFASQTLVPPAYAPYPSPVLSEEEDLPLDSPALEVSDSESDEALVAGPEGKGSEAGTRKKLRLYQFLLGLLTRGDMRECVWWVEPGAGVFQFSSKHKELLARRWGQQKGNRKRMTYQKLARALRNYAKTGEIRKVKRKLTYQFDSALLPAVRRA
# In short: as §1
# FEV = molecular target: T5, FEV (Homo sapiens, UniProt Q99581 1-238)
# T5 sequence: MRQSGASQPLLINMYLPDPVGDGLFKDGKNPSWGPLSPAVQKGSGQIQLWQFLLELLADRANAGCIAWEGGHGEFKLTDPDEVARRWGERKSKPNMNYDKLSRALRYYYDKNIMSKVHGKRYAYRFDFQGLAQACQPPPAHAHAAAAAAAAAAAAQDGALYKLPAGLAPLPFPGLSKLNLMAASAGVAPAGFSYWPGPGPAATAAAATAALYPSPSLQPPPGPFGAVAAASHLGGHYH
# In short: as §1
# ETV5 = ETV5 (Homo sapiens, UniProt P41161 1-510)
# Sequence of ETV5 (P41161 whole entry): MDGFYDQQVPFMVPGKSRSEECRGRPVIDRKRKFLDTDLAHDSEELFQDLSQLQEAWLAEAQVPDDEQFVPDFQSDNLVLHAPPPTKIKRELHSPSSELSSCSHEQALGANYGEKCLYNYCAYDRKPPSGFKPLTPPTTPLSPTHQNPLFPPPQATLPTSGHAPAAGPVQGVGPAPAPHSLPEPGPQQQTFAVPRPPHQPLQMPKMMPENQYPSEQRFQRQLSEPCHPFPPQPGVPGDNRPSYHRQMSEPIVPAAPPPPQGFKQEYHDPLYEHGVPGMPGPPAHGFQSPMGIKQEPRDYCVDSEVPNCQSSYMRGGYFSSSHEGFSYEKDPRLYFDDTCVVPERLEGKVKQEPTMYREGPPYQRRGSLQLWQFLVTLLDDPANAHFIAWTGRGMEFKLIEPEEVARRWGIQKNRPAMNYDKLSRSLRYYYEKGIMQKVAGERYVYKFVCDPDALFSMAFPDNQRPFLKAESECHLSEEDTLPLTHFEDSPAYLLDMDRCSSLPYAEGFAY
# In short: as §1
# ELF4 = ELF4 (Homo sapiens, UniProt Q99607 1-663)
# Sequence of ELF4 (Q99607 whole entry): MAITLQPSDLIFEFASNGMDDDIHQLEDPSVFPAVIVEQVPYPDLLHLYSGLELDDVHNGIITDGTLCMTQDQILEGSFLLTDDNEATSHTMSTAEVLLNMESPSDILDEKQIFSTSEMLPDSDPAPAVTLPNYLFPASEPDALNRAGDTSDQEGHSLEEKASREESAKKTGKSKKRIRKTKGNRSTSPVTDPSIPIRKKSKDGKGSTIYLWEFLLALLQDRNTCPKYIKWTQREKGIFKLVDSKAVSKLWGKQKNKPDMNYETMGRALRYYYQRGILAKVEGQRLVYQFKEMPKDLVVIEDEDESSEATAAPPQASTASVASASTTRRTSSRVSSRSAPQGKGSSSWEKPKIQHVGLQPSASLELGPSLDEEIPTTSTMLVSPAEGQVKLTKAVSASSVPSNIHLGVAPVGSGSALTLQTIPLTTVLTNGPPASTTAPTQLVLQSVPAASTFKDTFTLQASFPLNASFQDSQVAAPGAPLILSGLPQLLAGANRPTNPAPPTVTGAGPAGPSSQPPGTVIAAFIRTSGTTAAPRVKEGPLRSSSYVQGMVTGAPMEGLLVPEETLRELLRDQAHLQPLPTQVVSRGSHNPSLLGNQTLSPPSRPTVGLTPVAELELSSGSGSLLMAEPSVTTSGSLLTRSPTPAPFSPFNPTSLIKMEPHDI
# In short: as §1
# ELK4 = molecular target: T6, ELK4 (Homo sapiens, UniProt P28324-2 1-405)
# T6 sequence: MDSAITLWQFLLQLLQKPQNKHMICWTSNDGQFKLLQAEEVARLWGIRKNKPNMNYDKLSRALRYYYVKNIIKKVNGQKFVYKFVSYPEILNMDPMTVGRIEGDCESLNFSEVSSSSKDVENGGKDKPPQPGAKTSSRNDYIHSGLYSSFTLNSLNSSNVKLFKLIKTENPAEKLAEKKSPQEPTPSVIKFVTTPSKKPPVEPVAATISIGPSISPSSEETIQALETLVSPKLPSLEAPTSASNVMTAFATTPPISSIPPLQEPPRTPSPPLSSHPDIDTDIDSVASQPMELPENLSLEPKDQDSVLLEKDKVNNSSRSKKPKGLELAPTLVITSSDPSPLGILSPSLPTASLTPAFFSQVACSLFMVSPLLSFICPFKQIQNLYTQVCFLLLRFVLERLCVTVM
# In short: as §1
# ETV2 = molecular target: T7, ETV2 (Homo sapiens, UniProt O00321 1-342)
# T7 sequence: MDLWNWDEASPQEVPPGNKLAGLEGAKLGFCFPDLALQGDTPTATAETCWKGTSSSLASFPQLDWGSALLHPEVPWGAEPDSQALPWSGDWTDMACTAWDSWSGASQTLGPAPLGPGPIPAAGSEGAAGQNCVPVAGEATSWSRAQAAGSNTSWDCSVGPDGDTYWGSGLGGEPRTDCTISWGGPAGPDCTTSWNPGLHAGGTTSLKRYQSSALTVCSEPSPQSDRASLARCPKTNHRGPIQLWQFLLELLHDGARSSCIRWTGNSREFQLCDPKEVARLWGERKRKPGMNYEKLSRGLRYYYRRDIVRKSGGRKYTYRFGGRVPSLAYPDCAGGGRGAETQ
# In short: as §1
# ELF3 = molecular target: T8, ELF3 (Homo sapiens, UniProt P78545 1-371)
# T8 sequence: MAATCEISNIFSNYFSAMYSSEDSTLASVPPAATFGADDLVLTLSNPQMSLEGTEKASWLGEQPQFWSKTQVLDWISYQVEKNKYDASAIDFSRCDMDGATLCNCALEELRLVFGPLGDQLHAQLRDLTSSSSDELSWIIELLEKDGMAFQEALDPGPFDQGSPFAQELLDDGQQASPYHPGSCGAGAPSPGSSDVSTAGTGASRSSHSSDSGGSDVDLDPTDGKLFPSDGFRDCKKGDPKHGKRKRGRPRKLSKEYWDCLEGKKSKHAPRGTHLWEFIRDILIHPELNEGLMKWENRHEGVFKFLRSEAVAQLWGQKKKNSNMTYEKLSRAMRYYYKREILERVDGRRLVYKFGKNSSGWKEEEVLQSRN
# In short: as §1
# ETV1 = ETV1 (Homo sapiens, UniProt P50549 1-477)
# Sequence of ETV1 (P50549 whole entry): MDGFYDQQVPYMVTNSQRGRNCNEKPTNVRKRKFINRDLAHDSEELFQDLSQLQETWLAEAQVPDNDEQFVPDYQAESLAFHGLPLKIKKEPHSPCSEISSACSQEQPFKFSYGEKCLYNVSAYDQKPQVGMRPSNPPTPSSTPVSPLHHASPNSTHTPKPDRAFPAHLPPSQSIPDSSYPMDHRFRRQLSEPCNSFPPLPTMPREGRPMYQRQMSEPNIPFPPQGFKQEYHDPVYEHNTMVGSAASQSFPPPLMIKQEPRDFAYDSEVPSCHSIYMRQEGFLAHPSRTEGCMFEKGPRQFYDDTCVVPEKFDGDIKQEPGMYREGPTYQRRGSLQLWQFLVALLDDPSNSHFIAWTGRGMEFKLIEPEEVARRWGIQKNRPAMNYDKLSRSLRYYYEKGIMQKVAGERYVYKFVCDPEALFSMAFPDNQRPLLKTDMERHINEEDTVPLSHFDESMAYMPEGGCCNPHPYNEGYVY
# In short: as §1
# ERF = molecular target: T9, ERF (Homo sapiens, UniProt P50548 1-548)
# T9 sequence: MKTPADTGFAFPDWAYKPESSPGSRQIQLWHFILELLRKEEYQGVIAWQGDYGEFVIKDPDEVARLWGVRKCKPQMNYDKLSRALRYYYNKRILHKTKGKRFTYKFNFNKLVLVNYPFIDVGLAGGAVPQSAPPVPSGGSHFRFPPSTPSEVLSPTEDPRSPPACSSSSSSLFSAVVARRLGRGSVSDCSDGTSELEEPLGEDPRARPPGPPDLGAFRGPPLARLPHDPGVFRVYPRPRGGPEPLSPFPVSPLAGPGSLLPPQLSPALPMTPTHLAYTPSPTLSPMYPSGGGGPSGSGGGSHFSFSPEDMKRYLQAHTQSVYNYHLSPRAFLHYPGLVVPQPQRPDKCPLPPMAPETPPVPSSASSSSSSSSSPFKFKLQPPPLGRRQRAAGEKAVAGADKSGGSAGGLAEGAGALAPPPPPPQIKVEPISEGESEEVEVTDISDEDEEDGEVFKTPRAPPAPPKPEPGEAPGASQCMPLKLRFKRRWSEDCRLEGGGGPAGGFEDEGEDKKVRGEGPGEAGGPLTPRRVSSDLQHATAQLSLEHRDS
# In short: as §1
# ETV3L = molecular target: T10, ETV3L (Homo sapiens, UniProt Q6ZN32 1-361)
# T10 sequence: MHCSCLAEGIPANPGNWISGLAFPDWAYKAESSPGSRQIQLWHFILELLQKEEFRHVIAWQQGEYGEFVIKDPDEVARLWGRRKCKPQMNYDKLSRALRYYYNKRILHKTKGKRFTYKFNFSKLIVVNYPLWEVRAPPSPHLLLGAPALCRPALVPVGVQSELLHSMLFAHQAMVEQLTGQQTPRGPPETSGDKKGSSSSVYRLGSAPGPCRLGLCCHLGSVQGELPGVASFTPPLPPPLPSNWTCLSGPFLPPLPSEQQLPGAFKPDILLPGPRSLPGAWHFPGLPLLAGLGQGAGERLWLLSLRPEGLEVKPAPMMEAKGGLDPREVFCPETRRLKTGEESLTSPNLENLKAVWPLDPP
# In short: as §1
# ETS2 = molecular target: T11, ETS2 (Homo sapiens, UniProt P15036 1-469)
# T11 sequence: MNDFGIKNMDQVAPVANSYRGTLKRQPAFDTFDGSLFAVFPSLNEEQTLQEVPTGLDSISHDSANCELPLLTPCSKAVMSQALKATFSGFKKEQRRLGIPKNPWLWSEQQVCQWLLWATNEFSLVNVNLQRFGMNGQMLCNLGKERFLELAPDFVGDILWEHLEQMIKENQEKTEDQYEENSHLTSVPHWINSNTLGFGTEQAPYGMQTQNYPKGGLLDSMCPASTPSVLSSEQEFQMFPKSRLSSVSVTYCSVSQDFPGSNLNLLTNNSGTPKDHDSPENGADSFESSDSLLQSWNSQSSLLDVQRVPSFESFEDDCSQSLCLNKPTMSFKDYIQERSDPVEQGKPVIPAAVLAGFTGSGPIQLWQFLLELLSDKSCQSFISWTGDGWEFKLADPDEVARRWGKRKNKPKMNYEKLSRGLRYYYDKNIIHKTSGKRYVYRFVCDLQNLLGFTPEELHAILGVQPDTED
# In short: as §1
# SPDEF = molecular target: T12, SPDEF (Homo sapiens, UniProt O95238 1-335)
# T12 sequence: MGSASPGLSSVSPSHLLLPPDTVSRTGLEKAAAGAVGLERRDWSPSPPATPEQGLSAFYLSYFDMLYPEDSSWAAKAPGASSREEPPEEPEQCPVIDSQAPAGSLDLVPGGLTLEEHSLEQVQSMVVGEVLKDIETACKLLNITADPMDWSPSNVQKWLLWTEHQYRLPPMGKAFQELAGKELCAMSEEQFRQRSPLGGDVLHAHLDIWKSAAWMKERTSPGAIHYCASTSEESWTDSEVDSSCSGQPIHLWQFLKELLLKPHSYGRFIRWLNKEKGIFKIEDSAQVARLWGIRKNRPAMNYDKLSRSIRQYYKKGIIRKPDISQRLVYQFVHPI
# In short: as §1
# ETV3 = molecular target: T13, ETV3 (Homo sapiens, UniProt P41162-2 1-143)
# T13 sequence: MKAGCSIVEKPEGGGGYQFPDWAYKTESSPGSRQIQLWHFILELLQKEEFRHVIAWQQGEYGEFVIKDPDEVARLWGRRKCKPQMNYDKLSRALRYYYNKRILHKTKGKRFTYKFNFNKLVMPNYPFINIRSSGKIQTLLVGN
# In short: as §1
# ETV6 = ETV6 (Homo sapiens, UniProt P41212 1-452)
# Sequence of ETV6 (P41212 whole entry): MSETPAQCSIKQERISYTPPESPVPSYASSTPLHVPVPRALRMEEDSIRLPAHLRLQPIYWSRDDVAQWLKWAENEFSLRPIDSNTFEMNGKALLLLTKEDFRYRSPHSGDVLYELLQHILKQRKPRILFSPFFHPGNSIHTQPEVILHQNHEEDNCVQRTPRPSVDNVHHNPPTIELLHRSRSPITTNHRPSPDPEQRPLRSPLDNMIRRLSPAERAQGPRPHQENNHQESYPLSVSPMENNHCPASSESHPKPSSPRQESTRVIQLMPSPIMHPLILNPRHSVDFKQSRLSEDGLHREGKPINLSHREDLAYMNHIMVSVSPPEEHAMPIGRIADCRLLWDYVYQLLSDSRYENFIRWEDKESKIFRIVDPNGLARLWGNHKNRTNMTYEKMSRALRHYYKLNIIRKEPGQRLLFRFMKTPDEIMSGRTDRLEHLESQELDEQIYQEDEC
# In short: as §1
sequence,measurement,setting,value
CTAGCG,binding signal,ELK1,"1.12 fold enrichment (6-mer frequency, TF over GST control)"
same,binding signal,GABPA,"1.32 fold enrichment (6-mer frequency, TF over GST control)"
same,binding signal,ERG,"1.19 fold enrichment (6-mer frequency, TF over GST control)"
same,binding signal,ELF1,"1.11 fold enrichment (6-mer frequency, TF over GST control)"
same,binding signal,EHF,"1.18 fold enrichment (6-mer frequency, TF over GST control)"
same,binding signal,SPIB,"1.17 fold enrichment (6-mer frequency, TF over GST control)"
same,binding signal,FEV,"1.15 fold enrichment (6-mer frequency, TF over GST control)"
same,binding signal,ETV5,"1.22 fold enrichment (6-mer frequency, TF over GST control)"
same,binding signal,ELF4,"1.1 fold enrichment (6-mer frequency, TF over GST control)"
same,binding signal,ELK4,"1.16 fold enrichment (6-mer frequency, TF over GST control)"
same,binding signal,ETV2,"1.09 fold enrichment (6-mer frequency, TF over GST control)"
same,binding signal,ELF3,"1.05 fold enrichment (6-mer frequency, TF over GST control)"
same,binding signal,ETV1,"1.17 fold enrichment (6-mer frequency, TF over GST control)"
same,binding signal,ERF,"1.31 fold enrichment (6-mer frequency, TF over GST control)"
same,binding signal,ETV3L,"1.07 fold enrichment (6-mer frequency, TF over GST control)"
same,binding signal,ETS2,"1.18 fold enrichment (6-mer frequency, TF over GST control)"
same,binding signal,SPDEF,"1.1 fold enrichment (6-mer frequency, TF over GST control)"
same,binding signal,ETV3,"1.15 fold enrichment (6-mer frequency, TF over GST control)"
same,binding signal,ETV6,"1.08 fold enrichment (6-mer frequency, TF over GST control)"
